# Rows were chosen to be rich in hits. Some 1.6% of all compounds tested hit in one or more screens of this group.
# gsp antag: qHTS for Antagonists of gsp, the Etiologic Mutation Responsible for Fibrous Dysplasia/McCune-Albright Syndrome: qHTS; gsp-mutant cells, cAMP HTRF, 30 min; Potency, µM (titrated, usually from 76.9 µM), for the others: at the top dose activity change, negative = inhibition, usual class: inhibitors; actives 0.4% (n = 340,000); calls by dose curve; cell line not stated here;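 further: intracellular cAMP measured with PDE inhibitor Ro 20-1724 present during compound exposure; potency means the concentration at half of the fitted maximal effect; on the % scale 0 is the no-effect control and ±100 the full control effect; nearly all actives have a fitted effect of over 65% in size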
#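 HTRF cAMP read-out (cAMP-d2 plus anti-cAMP antibody-K in lysis buffer, 30 min RT). Before lysis, cells are exposed to compounds with […] for 30 min at 37C in DPBS containing Ca/Mg, BSA and Tween 20.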
# KCNH2 3.1 block: qHTS for Inhibitors of KCHN2 3.1: Mutant qHTS. Potassium voltage-gated channel subfamily H member 2, brain isoform KCNH2 3.1 (human). U2OS KCNH2 3.1, thallium flux FluxOr; active compounds read low. activity change, % (tested at about 1.8 µM). actives 0.95% (n = 340,000). AID 720553, 2013;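 active means maximum activity change below -70%; inconclusive means maximum activity change from -70% to -50%; inactive means maximum activity change above -50%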;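 further: thallium influx rate constant from kinetic fluorescence after stimulation buffer; on the % scale 0 is the no-effect control and ±100 the full control effect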
#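 Channel expression came from 3.1 mutant virus (1.77 x 10^8 /mL) applied to suspended U2OS cells for 4 h. Flux was tracked with FluxOr dye plus Red40 quencher, and kinetic rate constants normalized to controls.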
# gsp agonist: qHTS for Agonist of gsp, the Etiologic Mutation Responsible for Fibrous Dysplasia/McCune-Albright Syndrome: qHTS. actives 0.13% (n = 340,000). gsp mutant cells, cAMP HTRF, 30 min. Potency, µM (series often up to 76.9 µM), for the others: at the top dose activation (cAMP increase), actives largely listed as activators. AID 624287, 2012; active means well fitted activation curve with a large enough effect; inconclusive means small, poorly fitted or top-dose-only effect, or another doubt; inactive means no such curve, though single readings can be large or run the other way; cell line not stated here;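 further: phosphodiesterase inhibitor Ro 20-1724 added with compounds to block cAMP breakdown; potency means the concentration at half of the fitted maximal effect; nearly all actives have a fitted effect of over 60% in size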
#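 Cells stably selected in G418 were plated at 2000/well, grown 16-24 hr, then given compounds in DMSO with the PDE inhibitor […] (300 uM solution added) for 30 min at 37C; cAMP was read by HTRF.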
# hERG WT inh: qHTS for Inhibitors of KCHN2 3.1: Wildtype qHTS. Voltage-gated inwardly rectifying potassium channel KCNH2 (Homo sapiens), Q12809. U2OS, BacMam KCNH2, thallium flux FluxOr; active compounds read low. activity change, % at 1.84 µM. actives 0.37% (n = 340,000). AID 720551, 2013;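 active means maximum activity change below -70%; inconclusive means maximum activity change between -70% and -50%; inactive means maximum activity change above -50%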; further: on the % scale 0 is the no-effect control and ±100 the full control effect
# Target sequence (Q12809 whole entry, looked up): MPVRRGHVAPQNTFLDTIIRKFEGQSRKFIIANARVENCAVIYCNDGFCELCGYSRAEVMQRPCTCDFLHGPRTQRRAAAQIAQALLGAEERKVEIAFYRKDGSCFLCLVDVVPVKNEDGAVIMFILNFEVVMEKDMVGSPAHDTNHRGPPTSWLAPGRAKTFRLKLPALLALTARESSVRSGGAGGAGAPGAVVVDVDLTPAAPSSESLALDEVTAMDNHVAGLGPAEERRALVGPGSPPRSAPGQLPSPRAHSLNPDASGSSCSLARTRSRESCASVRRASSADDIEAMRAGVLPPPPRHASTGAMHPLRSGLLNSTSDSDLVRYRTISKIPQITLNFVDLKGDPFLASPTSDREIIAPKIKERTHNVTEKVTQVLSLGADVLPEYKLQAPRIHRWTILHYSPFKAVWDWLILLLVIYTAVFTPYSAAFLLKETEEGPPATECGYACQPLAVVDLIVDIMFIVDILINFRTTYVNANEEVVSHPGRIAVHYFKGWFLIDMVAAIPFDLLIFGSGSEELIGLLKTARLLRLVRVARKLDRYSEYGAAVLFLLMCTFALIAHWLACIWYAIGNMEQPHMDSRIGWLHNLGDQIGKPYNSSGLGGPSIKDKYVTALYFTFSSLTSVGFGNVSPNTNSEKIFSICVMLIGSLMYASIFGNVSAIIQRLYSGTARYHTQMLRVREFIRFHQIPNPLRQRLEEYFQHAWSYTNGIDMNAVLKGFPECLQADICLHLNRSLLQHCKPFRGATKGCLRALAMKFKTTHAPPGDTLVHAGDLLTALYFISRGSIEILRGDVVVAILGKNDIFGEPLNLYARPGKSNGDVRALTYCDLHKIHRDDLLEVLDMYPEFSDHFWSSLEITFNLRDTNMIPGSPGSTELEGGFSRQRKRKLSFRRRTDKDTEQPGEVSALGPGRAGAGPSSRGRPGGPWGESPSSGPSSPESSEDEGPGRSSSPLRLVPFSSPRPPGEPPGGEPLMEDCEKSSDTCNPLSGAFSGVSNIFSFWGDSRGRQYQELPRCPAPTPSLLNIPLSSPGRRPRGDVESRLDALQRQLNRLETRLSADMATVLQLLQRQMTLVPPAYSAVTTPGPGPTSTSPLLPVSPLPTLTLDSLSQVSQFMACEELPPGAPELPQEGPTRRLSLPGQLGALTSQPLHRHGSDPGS
#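 U2OS cells transduced with wild-type KCNH2 virus are loaded with FluxOr dye for 45 min, and thallium flux is measured in kinetic reads before and after stimulation buffer. Rate constants are normalized to DMSO controls.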
# Glioma ERSR ind: qHTS for Inducers of the Endoplasmic Reticulum Stress Response (ERSR) in Human Glioma: qHTS; U87-MG GRP78 promoter luciferase reporter, 16 h; Potency, µM, inactives show at the top dose activation, actives largely listed as activators; actives 0.02% (n = 420,000); AID 602332, 2012; active means well fitted activation curve with a large enough effect; inconclusive means small, poorly fitted or top-dose-only effect; inactive means no such curve, though single readings can be large or run the other way; further: potency means the concentration at half of the fitted maximal effect; series mostly up to about 76 µM; % of control where 0% means no effect; nearly all actives have a fitted effect of over 35% in size
#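 Stably transfected U87-MG glioma cells carrying a GRP78-based luciferase sensor; 16 h compound incubation. Luminescence end-point read 10 min after Bright-Glo addition at room temperature.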
# Akt phos inh: HTS Assay for Inhibitors of Akt Phophorylation: Primary Screen; Neuro2A IGF-stimulated pAkt S473 HTRF, 20 min; active compounds read low; activity change, % for hits at 50 µM; actives 0.32% (n = 360,000); AID 651550, 2012; in the data active means activity change below about -80%; inconclusive means mostly about -51% to -80%; further: on the % scale 0 is the no-effect control and ±100 the full control effect
#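 Neuro2A cells in DMEM with 0.5% FBS, overnight at 37 deg C, given compound at single 50 µM final, then IGF (6 nM final) for 20 min at 37 deg C. Lysed; phospho-Akt Ser473 by HTRF after 24 h, 665/615 ratio.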
# An asterisk follows results filed as active; i = inactive; u = inconclusive; x = no result shown; [ ] = another dose, or the depositor's remark.
SMILES,gsp antag,KCNH2 3.1 block,gsp agonist,hERG WT inh,Glioma ERSR ind,Akt phos inh
CC(=O)c1ccc(F)c(-c2cc(C)cc3c2OC(CNC(=O)C2CCCCN2C)C3)c1 (stereo not given),x,x,x,x,-5.9%,x
CCCCCCCN1C2=NCCCN2c2ccccc21,8.4%,-80.2*,-8.4%,-13.8,-3.2%,i
O=C(/C=C/c1cc([N+](=O)[O-])ccc1OC(F)F)Nc1cccc(OC(F)F)c1,-10.3%,-3.5,u,-158.3*,-3.1%,i
Cc1cc(C)cc(NC(=O)C2CC23CCN(Cc2ccc4ncccc4c2)CC3)c1 (stereo not given),x,x,x,x,-1.1%,x
O=C(NC1CCCC1)c1cn(C2CCN(Cc3cccc4cccnc34)CC2)nn1,x,x,x,x,-3.4%,x
CC(=O)c1ccccc1-c1ccc2c(c1)CC(CNC(=O)c1cc(C)on1)O2 (stereo not given),x,x,x,x,1.4%,x
CCOc1cccc2sc(N(CCN(C)C)C(=O)c3cc4ccccc4cc3OC)nc12,4.1%,-78.9*,22.1%,-16.9,-11.5%,i
CC(=O)/C(=N/Nc1ccccc1)Sc1nnc(CCc2ccccc2)n1-c1ccccc1,u,-90.2*,-17.0%[15.4 µM],-6.1,-3.8%,i
CC(=O)N(C)c1ccc(OCC(O)Cn2c3ccc(Cl)cc3c3cc(Cl)ccc32)cc1 (stereo not given),-10.9%,-29.1,-18.7%,-75.5*,-6.2%,i
CCOC(=O)c1cnc(-n2nc(C)cc2C)nc1NCc1ccccc1,35.5µM*,-1.7,5.1%,-7.0,0.4%,i
N[C@@]1(C(=O)O)CN[C@@H](C(=O)O)C1,x,x,x,x,-2.8%,x
COCCNC(=S)N(CCCN(C)C)Cc1cc2cc3c(cc2[nH]c1=O)OCCO3,50.1µM*,16.0,u,12.5,-1.4%,i
O=C(Nc1ccc(N=Nc2ccccc2)cc1)c1ccccc1Cl,-26.6%,-97.7*,-9.1%,-3.2,4.6%,i
CCCSc1cc(N2CCCC2)nc(-c2ccccc2)n1,-0.8%,6.2,3.1%,2.9,-2.5%,i
CCOC(=O)Cn1c(=O)c(-c2ccccc2N)nc2ccccc21,2.2%,-11.8,-1.5%,-0.3,-0.3%,i
COc1ccc(NC(=O)CN2CCN(CC(=O)Nc3ccccc3OC)CC2)c(OC)c1,-9.4%,-30.8,23.2%,17.5,1.1%,i
O=C(Nc1c(C(=O)N2CCC(N3CCCCC3)CC2)oc2ccccc12)c1ccc(F)cc1,3.5%,u,13.1%,-5.4,-2.7%,i
N.N.N.N.N.N.N.N.N.N.N.N.N.N.O.O.[Ru+4].[Ru+5].[Ru+5],x,x,x,x,-10.8%,x
COc1ccc(O)c(CN2CCC3(CCC(CNC(=O)c4ccccc4)O3)CC2)c1 (stereo not given),x,x,x,x,-4.7%,x
Cc1cccc(OCC(=O)Nc2cc(C)c(O)c(-c3nc4ccccc4o3)c2)c1,x,x,x,x,1.2%,x
CC(C)NC(=O)c1ccccc1N(Cc1ccccc1)S(C)(=O)=O,11.2%,-75.4*,0.5%,-25.0,-3.2%,i
CCc1ccc(NC(=O)NCCN2CCN(c3ccc(OC)cc3)CC2)cc1,13.0%,u,u,-2.5,0.4%,i
COc1ccc(C(=O)N2CCN(CCc3ccccn3)CC2)cc1,8.7%,-99.0*,u,-1.0,-2.0%,i
O=C(O)Cc1ccccc1Oc1ccc(Cl)cc1Cl,x,x,x,x,-2.8%,x
COc1ccc(-n2c(=O)c3ccccc3n(CC(=O)NC3CCCC3)c2=O)cc1,-4.9%,1.2,7.4%,-2.8,-0.7%,-105.2%*
SMILES,gsp antag,KCNH2 3.1 block,gsp agonist,hERG WT inh,Glioma ERSR ind,Akt phos inh
COc1ccc2c(c1)C=C(CN1CCC(CO)(CCc3ccccc3)CC1)CO2,6.4%,-87.8*,u,-11.0,-3.5%,i
O=C(Cc1ccc(Oc2ccccc2)cc1)NO,x,x,x,x,3.6%,x
COc1cc(/C=N/Nc2nc(-c3ccc(S(=O)(=O)N(C)C)cc3)cs2)ccc1O,31.6µM*,-6.5,-12.4%,4.6,2.7%,i
Cc1ccc2nc(N3CCN(CCO)CC3)nc(-c3ccccc3)c2c1,11.7%,-40.4,-2.1%,15.0,-6.9%,i
Nc1ccc(/C=C/c2ccnc3ccccc23)cc1[N+](=O)[O-],x,x,x,x,-1.0%,x
COc1ccc(OC)c(S(=O)(=O)N2CCC(C(=O)Nc3cccc(C)c3C)CC2)c1,-0.7%,18.8,u,-10.1,-4.3%,i
Cc1ccc(S(=O)(=O)Nc2cc(C(F)(F)F)ccc2N2CCOCC2)cc1C,2.1%,-91.7*,-38.7%,-5.5,-0.4%,i
Cc1ncc2c(c1CNC(=O)c1ccc3c(c1)OCO3)CCN(C(=O)c1noc3c1CCCC3)C2,x,x,x,x,-3.5%,x
COc1ccccc1C1CN(CCNC(=O)c2sccc2Cl)Cc2ccccc2O1 (stereo not given),x,x,x,x,-4.8%,x
Cc1oc(-c2ccc(F)cc2)cc1-c1nn2c(-c3ccoc3C)nnc2s1,-0.6%,-2.4,1.5%,1.4,-3.4%,-108.8%*
CC1(C)CC(=O)C2=C(C1)N=C1SCCC(=O)N1C2c1ccccc1 (stereo not given),-1.9%,-70.9*,-31.0%,-11.9,-2.9%,i
OCC1CCCN(c2nc3cc4c(cc3cc2CNCc2cccc(C(F)(F)F)c2)OCO4)C1 (stereo not given),x,x,x,x,-2.5%,x
COc1cccc(-c2cc3c(c(OC)c2)OCCN(S(=O)(=O)c2ccccc2OC(F)(F)F)C3)n1,x,x,x,x,-1.8%,x
CCOC(=O)C1(CCOc2ccccc2)CCN(Cc2ccc(C(=O)OC)cc2)CC1,-8.7%,-87.6*,-28.4%,7.8,-2.5%,i
Fc1cccc(Cl)c1C1Nc2cccc3cccc(c23)N1,-10.7%,5.8,-14.2%,-4.2,2.5%,i
Cc1ccc(Cl)cc1N1CCN(C(=O)C2CCN(c3nnc(-n4cccc4)s3)CC2)CC1,-18.7%,2.8,25.8%,0.1,-0.2%,i
O=C(CN1CCCC1)Nc1ccc(S(=O)(=O)N2CCCCC2)cc1,10.2%,10.7,-6.9%,-0.9,1.1%,i
Cc1cc(C)nc(N/N=C/C(Cl)=C/c2ccccc2)n1,-0.4%,-82.6*,-2.0%,6.6,4.2%,i
CC(=O)c1ccc(-c2cc(F)cc3c2OC(CNC(=O)c2ccc[n+]([O-])c2)C3)s1 (stereo not given),x,x,x,x,-2.9%,x
CCn1c(SCC(=O)Nc2ccccc2-c2ccccc2)nnc1-c1ccoc1C,-14.3%,5.8,-31.1%,6.7,-5.5%,i
CCC1CN(CCNC(=O)c2cccc3nccnc23)Cc2cc(OC)ccc2O1 (stereo not given),x,x,x,x,-2.5%,x
CCOC(=O)Cc1nnc(Nc2cccc(C)c2)c2ccccc12,-14.2%,15.0,3.2%,7.7,1.3%,-109.3%*
